# Measured values reported in PMC7862700, “An all-to-all approach to the identification of sequence-specific readers for epigenetic DNA modifications on cytosine”.
# Columns and labels:
# Assay in all cases: DAPPL (digital affinity profiling via proximity ligation, sequencing); 10 mM Tris-HCl pH 7.5, 50 mM NaCl, 1 mM DTT, 4% glycerol, room temperature, 30 min; GST-TFs on glutathione beads, 16-mer random dsDNA library, 0.1% formaldehyde crosslink after washing; high values mean tight binding
# [1] = target: T1, FLI1 (Homo sapiens, UniProt Q01543 1-452); settings: protein: recombinant; tags: N-terminal GST; dsDNA, one strand shown
# T1 sequence: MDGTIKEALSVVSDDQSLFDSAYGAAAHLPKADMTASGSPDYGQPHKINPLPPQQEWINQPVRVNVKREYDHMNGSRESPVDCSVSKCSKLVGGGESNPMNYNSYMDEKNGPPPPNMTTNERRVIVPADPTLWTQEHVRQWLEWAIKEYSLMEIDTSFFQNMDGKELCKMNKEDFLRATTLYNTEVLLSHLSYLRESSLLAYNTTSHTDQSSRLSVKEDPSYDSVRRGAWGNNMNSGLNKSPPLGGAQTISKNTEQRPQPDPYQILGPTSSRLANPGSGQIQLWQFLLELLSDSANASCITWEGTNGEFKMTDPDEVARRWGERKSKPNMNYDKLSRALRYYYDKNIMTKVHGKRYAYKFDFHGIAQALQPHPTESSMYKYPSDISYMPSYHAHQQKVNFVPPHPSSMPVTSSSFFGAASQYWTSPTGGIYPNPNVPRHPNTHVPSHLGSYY
# How it was run: (§1)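 Human transcription factors fused to GST were expressed in yeast, captured on glutathione beads, given DNA barcodes and pooled with a GST-only negative control. Pools were incubated with 200 nmole of a 16-mer random double-stranded DNA library in Tris/NaCl/DTT/glycerol buffer at room temperature for 30 min. They were then washed, crosslinked with 0.1% formaldehyde, proximity-ligated (BsaI/T4 ligase, 1 h, 37 °C), PCR-amplified and sequenced on an Illumina NextSeq500. Binding signal is each 6-mer's read frequency for a factor divided by its frequency for the GST control.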
# [2] = target: T2, ELK1 (Homo sapiens, UniProt P19419 1-428); settings: protein: recombinant; tags: N-terminal GST; dsDNA, one strand shown
# T2 sequence: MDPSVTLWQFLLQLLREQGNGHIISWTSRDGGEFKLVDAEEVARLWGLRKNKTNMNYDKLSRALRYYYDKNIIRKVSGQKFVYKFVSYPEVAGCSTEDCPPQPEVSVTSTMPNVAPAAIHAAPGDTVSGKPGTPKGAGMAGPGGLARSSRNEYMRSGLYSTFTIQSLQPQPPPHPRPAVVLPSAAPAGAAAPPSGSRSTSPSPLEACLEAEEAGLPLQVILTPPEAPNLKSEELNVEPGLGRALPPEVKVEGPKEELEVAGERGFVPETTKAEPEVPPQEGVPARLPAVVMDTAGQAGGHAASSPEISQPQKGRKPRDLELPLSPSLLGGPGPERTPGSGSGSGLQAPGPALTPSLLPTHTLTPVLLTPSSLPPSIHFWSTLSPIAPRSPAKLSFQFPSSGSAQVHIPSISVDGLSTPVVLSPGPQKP
# How it was run: as §1
# [3] = target: T3, GABPA (Homo sapiens, UniProt Q06546 1-454); settings: protein: recombinant; tags: N-terminal GST; dsDNA, one strand shown
# T3 sequence: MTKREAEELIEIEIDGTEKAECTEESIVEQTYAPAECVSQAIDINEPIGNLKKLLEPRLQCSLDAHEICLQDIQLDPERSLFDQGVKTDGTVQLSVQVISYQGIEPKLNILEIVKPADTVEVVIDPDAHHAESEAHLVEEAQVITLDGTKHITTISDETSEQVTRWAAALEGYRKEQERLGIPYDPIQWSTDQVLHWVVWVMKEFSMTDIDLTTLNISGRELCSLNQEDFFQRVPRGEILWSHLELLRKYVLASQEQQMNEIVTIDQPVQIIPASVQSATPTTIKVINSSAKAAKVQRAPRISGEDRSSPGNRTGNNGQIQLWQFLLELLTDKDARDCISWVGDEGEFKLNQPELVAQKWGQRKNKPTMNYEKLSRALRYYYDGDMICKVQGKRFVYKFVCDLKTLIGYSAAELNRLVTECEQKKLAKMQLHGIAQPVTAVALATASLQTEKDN
# How it was run: as §1
# [4] = target: T4, ERG (Homo sapiens, UniProt P11308 1-479); settings: protein: recombinant; tags: N-terminal GST; dsDNA, one strand shown
# T4 sequence: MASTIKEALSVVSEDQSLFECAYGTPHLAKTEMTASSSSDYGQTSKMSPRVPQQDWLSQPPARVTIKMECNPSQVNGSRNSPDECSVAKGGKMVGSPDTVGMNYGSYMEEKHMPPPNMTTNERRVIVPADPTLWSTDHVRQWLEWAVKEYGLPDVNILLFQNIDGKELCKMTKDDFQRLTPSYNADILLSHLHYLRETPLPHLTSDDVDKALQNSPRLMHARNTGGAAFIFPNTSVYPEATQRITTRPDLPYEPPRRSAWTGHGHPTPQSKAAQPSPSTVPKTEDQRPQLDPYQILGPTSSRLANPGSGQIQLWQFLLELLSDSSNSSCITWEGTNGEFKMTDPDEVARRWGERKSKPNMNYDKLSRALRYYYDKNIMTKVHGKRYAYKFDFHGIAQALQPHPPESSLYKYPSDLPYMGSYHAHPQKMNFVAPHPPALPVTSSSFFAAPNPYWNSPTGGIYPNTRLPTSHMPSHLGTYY
# How it was run: as §1
# [5] = target: ELF1 (Homo sapiens, UniProt P32519 1-619); settings: protein: recombinant; tags: N-terminal GST; dsDNA, one strand shown
# ELF1, sequence (P32519 whole entry): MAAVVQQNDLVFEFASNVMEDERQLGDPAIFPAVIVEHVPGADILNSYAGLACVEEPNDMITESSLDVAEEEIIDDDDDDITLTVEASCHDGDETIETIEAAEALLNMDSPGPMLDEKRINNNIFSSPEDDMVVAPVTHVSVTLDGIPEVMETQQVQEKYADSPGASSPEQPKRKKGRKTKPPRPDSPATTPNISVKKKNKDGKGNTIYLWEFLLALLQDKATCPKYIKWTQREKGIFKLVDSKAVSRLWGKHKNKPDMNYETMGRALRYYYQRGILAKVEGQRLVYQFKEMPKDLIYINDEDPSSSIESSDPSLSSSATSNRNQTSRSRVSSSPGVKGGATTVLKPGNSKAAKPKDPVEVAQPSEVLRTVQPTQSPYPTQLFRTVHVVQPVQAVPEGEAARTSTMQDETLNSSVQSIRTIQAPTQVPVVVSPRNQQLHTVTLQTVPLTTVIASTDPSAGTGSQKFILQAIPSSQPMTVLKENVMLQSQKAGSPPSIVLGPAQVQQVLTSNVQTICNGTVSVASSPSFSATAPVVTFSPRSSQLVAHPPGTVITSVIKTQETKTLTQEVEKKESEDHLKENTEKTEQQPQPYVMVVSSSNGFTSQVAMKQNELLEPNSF
# How it was run: as §1
# [6] = target: T5, EHF (Homo sapiens, UniProt Q9NZC4 1-300); settings: protein: recombinant; tags: N-terminal GST; dsDNA, one strand shown
# T5 sequence: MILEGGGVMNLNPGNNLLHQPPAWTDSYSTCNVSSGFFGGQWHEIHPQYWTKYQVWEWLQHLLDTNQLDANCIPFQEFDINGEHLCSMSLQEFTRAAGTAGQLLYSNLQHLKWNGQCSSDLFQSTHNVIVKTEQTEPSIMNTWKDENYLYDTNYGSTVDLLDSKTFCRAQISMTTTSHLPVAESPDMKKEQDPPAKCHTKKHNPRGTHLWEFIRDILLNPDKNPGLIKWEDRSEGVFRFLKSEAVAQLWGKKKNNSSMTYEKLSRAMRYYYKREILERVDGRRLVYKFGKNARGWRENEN
# How it was run: as §1
# [7] = target: SPI1 (Homo sapiens, UniProt P17947 1-270); settings: protein: recombinant; tags: N-terminal GST; dsDNA, one strand shown
# How it was run: as §1
# [8] = target: SPIB (Homo sapiens, UniProt Q01892 1-262); settings: protein: recombinant; tags: N-terminal GST; dsDNA, one strand shown
# SPIB, sequence (Q01892 whole entry): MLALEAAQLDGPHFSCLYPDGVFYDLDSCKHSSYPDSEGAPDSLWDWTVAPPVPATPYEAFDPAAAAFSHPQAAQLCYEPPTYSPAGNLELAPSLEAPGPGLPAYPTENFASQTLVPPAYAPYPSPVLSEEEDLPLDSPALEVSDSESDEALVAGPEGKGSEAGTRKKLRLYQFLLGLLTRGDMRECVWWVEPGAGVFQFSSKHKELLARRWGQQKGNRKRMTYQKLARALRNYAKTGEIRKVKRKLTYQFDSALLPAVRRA
# How it was run: as §1
# [9] = target: T6, ELK3 (Homo sapiens, UniProt P41970 1-407); settings: protein: recombinant; tags: N-terminal GST; dsDNA, one strand shown
# T6 sequence: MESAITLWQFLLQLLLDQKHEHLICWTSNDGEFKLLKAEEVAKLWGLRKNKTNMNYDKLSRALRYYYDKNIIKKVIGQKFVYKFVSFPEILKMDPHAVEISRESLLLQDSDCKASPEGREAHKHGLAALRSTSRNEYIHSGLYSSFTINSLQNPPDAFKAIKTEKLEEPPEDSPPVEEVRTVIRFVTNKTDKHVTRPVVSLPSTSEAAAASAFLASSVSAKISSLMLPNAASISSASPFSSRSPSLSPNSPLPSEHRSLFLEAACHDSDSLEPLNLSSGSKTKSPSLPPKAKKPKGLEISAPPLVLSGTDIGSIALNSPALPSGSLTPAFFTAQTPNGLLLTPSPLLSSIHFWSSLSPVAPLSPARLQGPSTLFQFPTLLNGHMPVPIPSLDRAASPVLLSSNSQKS
# How it was run: as §1
# [10] = target: T7, FEV (Homo sapiens, UniProt Q99581 1-238); settings: protein: recombinant; tags: N-terminal GST; dsDNA, one strand shown
# T7 sequence: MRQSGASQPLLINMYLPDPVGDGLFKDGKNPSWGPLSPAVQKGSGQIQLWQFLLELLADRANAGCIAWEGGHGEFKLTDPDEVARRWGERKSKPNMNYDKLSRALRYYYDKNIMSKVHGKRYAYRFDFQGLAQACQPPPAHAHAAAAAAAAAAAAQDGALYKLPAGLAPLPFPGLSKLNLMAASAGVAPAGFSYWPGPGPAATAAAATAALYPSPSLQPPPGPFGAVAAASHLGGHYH
# How it was run: as §1
# [11] = target: ETV5 (Homo sapiens, UniProt P41161 1-510); settings: protein: recombinant; tags: N-terminal GST; dsDNA, one strand shown
# ETV5, sequence (P41161 whole entry): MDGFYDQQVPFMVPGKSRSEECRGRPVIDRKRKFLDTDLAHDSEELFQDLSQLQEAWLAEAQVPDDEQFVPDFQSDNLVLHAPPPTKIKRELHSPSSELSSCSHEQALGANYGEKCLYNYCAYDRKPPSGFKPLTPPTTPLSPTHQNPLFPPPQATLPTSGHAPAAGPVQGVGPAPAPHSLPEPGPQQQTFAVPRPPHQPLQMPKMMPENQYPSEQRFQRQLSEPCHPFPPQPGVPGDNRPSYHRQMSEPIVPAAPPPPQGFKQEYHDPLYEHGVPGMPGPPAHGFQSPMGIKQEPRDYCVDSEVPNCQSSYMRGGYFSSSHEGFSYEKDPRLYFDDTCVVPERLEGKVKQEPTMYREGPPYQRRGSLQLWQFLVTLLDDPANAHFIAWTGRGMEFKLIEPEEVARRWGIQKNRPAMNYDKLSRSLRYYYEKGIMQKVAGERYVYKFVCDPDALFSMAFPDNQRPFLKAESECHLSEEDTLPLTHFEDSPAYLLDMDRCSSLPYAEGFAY
# How it was run: as §1
# [12] = target: HSF1 (Homo sapiens, UniProt Q00613 1-529); settings: protein: recombinant; tags: N-terminal GST; chain copies: 3; dsDNA, one strand shown
# HSF1, sequence (Q00613 whole entry): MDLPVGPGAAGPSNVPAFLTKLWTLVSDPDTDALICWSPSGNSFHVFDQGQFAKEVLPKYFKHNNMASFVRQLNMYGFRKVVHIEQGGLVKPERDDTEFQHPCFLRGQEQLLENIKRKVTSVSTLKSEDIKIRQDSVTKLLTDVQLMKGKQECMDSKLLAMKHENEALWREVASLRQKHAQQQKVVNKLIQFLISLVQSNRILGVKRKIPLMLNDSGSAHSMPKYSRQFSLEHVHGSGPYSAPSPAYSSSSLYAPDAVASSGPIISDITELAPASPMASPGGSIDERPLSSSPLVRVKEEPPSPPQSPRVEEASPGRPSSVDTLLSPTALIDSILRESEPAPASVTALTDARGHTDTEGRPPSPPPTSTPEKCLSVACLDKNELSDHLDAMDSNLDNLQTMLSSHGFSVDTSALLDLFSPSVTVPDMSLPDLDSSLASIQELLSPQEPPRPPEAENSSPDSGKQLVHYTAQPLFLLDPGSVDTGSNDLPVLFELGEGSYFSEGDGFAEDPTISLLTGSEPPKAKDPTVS
# How it was run: as §1
# [13] = target: T8, SPIC (Homo sapiens, UniProt Q8N5J4 1-248); settings: protein: recombinant; tags: N-terminal GST; dsDNA, one strand shown
# T8 sequence: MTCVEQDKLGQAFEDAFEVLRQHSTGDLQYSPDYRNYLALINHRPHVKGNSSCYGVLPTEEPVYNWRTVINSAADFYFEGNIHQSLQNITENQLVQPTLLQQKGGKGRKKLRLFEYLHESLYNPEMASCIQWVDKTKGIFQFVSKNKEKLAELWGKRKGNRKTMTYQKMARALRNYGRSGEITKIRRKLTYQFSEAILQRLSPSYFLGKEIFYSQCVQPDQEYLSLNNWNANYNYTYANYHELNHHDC
# How it was run: as §1
# [14] = target: ELF4 (Homo sapiens, UniProt Q99607 1-663); settings: protein: recombinant; tags: N-terminal GST; dsDNA, one strand shown
# ELF4, sequence (Q99607 whole entry): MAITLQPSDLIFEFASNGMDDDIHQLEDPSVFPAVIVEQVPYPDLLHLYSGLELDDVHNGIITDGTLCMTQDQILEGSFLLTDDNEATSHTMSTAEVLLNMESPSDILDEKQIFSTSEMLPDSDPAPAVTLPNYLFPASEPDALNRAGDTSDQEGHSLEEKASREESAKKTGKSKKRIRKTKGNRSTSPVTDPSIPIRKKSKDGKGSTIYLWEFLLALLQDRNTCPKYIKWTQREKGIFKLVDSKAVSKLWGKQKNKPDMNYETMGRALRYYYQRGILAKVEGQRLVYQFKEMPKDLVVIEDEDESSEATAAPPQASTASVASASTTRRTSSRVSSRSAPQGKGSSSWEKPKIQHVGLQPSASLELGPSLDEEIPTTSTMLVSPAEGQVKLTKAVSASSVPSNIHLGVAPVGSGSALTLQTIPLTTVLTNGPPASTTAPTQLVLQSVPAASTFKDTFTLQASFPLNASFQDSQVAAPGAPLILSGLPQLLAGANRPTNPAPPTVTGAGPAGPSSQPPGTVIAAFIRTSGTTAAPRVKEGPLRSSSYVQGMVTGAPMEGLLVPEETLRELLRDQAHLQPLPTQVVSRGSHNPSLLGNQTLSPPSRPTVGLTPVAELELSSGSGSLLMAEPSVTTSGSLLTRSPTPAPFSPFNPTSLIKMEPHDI
# How it was run: as §1
# [15] = target: T9, ELK4 (Homo sapiens, UniProt P28324-2 1-405); settings: protein: recombinant; tags: N-terminal GST; dsDNA, one strand shown
# T9 sequence: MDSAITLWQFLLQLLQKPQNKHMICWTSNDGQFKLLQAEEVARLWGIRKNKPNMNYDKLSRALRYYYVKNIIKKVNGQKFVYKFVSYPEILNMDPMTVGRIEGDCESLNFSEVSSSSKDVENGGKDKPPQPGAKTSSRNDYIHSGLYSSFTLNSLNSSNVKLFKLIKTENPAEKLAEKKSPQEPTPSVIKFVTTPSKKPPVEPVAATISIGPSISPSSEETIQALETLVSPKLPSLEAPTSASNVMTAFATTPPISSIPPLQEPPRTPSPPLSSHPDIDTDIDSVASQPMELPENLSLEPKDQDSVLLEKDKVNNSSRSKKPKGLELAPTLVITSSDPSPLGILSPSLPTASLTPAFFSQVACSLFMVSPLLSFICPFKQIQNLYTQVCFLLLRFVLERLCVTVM
# How it was run: as §1
# [16] = target: T10, ETV2 (Homo sapiens, UniProt O00321 1-342); settings: protein: recombinant; tags: N-terminal GST; dsDNA, one strand shown
# T10 sequence: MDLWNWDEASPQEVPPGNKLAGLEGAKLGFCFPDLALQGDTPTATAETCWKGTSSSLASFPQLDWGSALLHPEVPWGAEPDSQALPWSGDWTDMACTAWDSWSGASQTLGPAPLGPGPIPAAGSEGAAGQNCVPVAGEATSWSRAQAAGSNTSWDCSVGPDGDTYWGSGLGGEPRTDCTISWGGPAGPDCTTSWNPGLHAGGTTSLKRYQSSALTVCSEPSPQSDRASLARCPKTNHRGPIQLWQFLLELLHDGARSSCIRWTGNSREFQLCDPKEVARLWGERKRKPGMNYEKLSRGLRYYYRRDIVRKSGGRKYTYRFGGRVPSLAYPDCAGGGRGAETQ
# How it was run: as §1
# [17] = target: T11, ELF3 (Homo sapiens, UniProt P78545 1-371); settings: protein: recombinant; tags: N-terminal GST; dsDNA, one strand shown
# T11 sequence: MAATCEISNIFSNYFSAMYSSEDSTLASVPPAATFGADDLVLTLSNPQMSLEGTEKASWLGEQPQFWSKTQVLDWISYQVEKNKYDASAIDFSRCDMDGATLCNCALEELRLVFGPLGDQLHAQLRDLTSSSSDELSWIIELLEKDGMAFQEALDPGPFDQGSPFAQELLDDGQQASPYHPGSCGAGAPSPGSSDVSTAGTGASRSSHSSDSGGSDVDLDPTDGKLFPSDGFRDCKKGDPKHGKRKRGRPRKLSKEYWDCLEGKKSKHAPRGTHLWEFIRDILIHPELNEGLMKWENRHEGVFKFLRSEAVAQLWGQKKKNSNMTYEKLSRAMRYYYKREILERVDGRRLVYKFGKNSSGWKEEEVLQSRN
# How it was run: as §1
# [18] = target: CRX (Homo sapiens, UniProt O43186 1-299); settings: protein: recombinant; tags: N-terminal GST; dsDNA, one strand shown
# CRX, sequence (O43186 whole entry): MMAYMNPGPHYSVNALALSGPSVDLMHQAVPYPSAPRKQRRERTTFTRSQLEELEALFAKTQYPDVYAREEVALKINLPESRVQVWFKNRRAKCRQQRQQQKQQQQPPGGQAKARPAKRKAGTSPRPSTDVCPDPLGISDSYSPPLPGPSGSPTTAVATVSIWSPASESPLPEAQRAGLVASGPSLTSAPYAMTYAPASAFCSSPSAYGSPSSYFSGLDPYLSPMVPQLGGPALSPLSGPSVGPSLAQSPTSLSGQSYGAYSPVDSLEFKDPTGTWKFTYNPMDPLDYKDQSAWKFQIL
# How it was run: as §1
# [19] = target: ETV1 (Homo sapiens, UniProt P50549 1-477); settings: protein: recombinant; tags: N-terminal GST; dsDNA, one strand shown
# ETV1, sequence (P50549 whole entry): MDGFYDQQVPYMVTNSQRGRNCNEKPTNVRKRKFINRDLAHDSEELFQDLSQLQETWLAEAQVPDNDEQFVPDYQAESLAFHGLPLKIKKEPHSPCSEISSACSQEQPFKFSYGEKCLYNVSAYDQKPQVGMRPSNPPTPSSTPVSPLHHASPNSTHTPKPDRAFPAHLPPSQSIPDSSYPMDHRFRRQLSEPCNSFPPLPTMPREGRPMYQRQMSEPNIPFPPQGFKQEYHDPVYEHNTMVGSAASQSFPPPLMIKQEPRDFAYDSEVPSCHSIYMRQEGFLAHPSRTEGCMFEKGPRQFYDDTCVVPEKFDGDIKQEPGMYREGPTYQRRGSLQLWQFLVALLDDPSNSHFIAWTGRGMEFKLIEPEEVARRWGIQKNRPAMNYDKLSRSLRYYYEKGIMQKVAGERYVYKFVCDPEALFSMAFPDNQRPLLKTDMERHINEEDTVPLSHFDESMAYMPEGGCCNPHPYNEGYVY
# How it was run: as §1
sequence,measurement,setting,value
ATGGTA,binding signal,[1],"1.39 fold enrichment (6-mer frequency, TF over GST control)"
same,binding signal,[2],"1.44 fold enrichment (6-mer frequency, TF over GST control)"
same,binding signal,[3],"1.39 fold enrichment (6-mer frequency, TF over GST control)"
same,binding signal,[4],"1.33 fold enrichment (6-mer frequency, TF over GST control)"
same,binding signal,[5],"1.36 fold enrichment (6-mer frequency, TF over GST control)"
same,binding signal,[6],"1.43 fold enrichment (6-mer frequency, TF over GST control)"
same,binding signal,[7],"1.23 fold enrichment (6-mer frequency, TF over GST control)"
same,binding signal,[8],"1.42 fold enrichment (6-mer frequency, TF over GST control)"
same,binding signal,[9],"1.36 fold enrichment (6-mer frequency, TF over GST control)"
same,binding signal,[10],"1.17 fold enrichment (6-mer frequency, TF over GST control)"
same,binding signal,[11],"1.43 fold enrichment (6-mer frequency, TF over GST control)"
same,binding signal,[12],"1.21 fold enrichment (6-mer frequency, TF over GST control)"
same,binding signal,[13],"1.31 fold enrichment (6-mer frequency, TF over GST control)"
same,binding signal,[14],"1.31 fold enrichment (6-mer frequency, TF over GST control)"
same,binding signal,[15],"1.49 fold enrichment (6-mer frequency, TF over GST control)"
same,binding signal,[16],"1.45 fold enrichment (6-mer frequency, TF over GST control)"
same,binding signal,[17],"1.48 fold enrichment (6-mer frequency, TF over GST control)"
same,binding signal,[18],"1.33 fold enrichment (6-mer frequency, TF over GST control)"
same,binding signal,[19],"1.47 fold enrichment (6-mer frequency, TF over GST control)"
